Bioassay records (PubChem)
Vaccinia Venus: inhibitors of vaccinia virus (Venus reporter); Vaccinia virus Venus reporter expression, fluorescence; 0.46% of 330,000 active; Potency, µM (highest dose often 36.5 µM), for inactives: at the highest dose activity change, negative = inhibition, most hits filed as inhibitors; calls by dose curve; tested in A549 cells; further: nearly all actives have a fitted effect of over 30% in size
FMDV antiviral: foot and mouth disease virus antiviral activity; FMDV antiviral cell-based qHTS; Potency, µM (top dose mostly 57.9 µM), inactives show at the top dose activity change, negative = inhibition, usual class: inhibitors; 1.2% of 410,000 active; AID 1159524; calls by dose curve; tested in HEK293T cells; further: read-out not given here; nearly all actives have a fitted effect of over 45% in size
LASV entry inh: blocks Lassa virus binding to or entry into cells; 1.2% of 300,000 active; Potency, µM (doses to about 37.9 µM), for inactives: top-dose activity change, negative = inhibition, hits mostly inhibitors; Lassa virus pseudotype entry inhibition, cell reporter; AID 540256; calls by dose curve; tested in HEK293 cells; further: nearly all actives have a fitted effect of over 50% in size
Vaccinia mCherry: vaccinia inhibition (mCherry reporter). Vaccinia virus mCherry reporter infection, fluorescence. Potency, µM (top dose mostly 36.5 µM), for the others: at the highest dose activity change, negative = inhibition, hits mostly inhibitors. 0.63% of 310,000 active; calls by dose curve; tested in A549 cells; further: nearly all actives have a fitted effect of over 35% in size
Marburg entry inh: Marburg virus entry inhibition. Marburg virus pseudotyped entry inhibition, cell reporter. Potency, µM (series often up to 37.8 µM), without a hit: at the top dose activity change, negative = inhibition, hits mostly inhibitors. 1.8% of 300,000 active; calls by dose curve; tested in HEK293 cells
Sm TGR inh: S. mansoni TGR enzyme inhibition | AID 485364 | 3% of 360,000 active | purified TGR, DTNB reduction, TNB absorbance 405 nm | Q962Y6 | Potency, µM (top dose mostly 114 µM), without a hit: top-dose activity change, negative = inhibition, most hits filed as inhibitors; active means well fitted inhibition curve with a large enough effect; inconclusive means small, poorly fitted or top-dose-only effect; inactive means no such curve, though single readings can be large or run the other way; further: nearly all actives have a fitted effect of over 60% in size
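First, TGR (20 nM dispensed) and NADPH were mixed with compound. Second, a 15 min room-temperature incubation followed. Third, further NADPH and then DTNB were added to start the reaction. Finally, TNB absorbance was monitored kinetically.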
Numbers without * were called inactive; i = inactive; ? = inconclusive; . = no result given; [ ] = another dose, or the depositor's remark. Only some compounds are listed: those with a hit (about 5.4% of all), similar ones and a draw of the others. On the % scale 0 is the no-effect control and ±100 the full control effect; potency means the concentration at half of the fitted maximal effect.

SMILES	Vaccinia Venus	FMDV antiviral	LASV entry inh	Vaccinia mCherry	Marburg entry inh	Sm TGR inh
Cc1cc(C)cc(C(=O)NCc2ccc3c(c2)OCO3)c1	.	13%	.	.	.	-20%
COc1ccc(NC(=O)c2c(NCc3ccc(C)o3)sc3c2CCCCC3)c(OC)c1	1%	-2%	?	-7%	.	2.8µM*
O=C(O)c1ccccc1SCCS(=O)(=O)c1ccc(Cl)cc1Cl	-3%	8%	.	i	.	45µM*
C(=Cc1c[nH]c2ccccc12)c1ccc2ccccc2n1	-10%	?	?	0.71µM*	2.2µM*	.
CC(=O)c1ccc(N2C(=O)C3C(C2=O)C(C(=O)c2ccc(Cl)cc2)N2CCCC32)cc1 (configuration not stated)	25%	?	-1%	-2%	?	13µM*
CCCC(O)(c1ccc(Cl)cc1)C(CN1CCOCC1)c1ccc(Cl)cc1 (configuration not stated)	-5%	?	-16%[46.1 µM]	i	7.9µM*	-4%
CCOc1ccccc1C(=O)Nc1ccc2nc(N3CCN(c4ncccn4)CC3)cc(C)c2c1	.	8.9µM*	?	.	13µM*	.
Cc1ccc(C)c(Cn2c3ccccc3c3cnn(CC(=O)NC4CCC(C)CC4)c(=O)c32)c1 (configuration not stated)	-4%	-6%	7%[46.1 µM]	-11%	7%[46.1 µM]	-9%
COCCCN1CCc2nc(SCC(=O)Nc3ccc(C)c(Cl)c3)[nH]c(=O)c2C1	-7%	?	16%[46.1 µM]	-11%	-3%[46.1 µM]	-4%
C=CCn1c(O)c(C(CC)=Nc2ccc(N(CC)CC)cc2)c(=O)[nH]c1=O	.	-20%	3.3µM*	.	-1%	0%
CCS(=O)(=O)Nc1ccc(C2=NN(C(=O)c3ccco3)C(c3ccc(Cl)o3)C2)cc1 (configuration not stated)	?	28µM*	?	?	?	.
NC(=O)c1ccnc2c(O)cccc12	.	-20%	.	.	.	1%
CC(=O)C1=C(C)OC(N)=C(C#N)C1c1cccc2ccccc12 (configuration not stated)	-8%	-25%	?	-17%	0%	11µM*
Cc1ccc(C)c(/C(O)=C2/C(=O)C(=O)N(CCN3CCOCC3)C2c2ccco2)c1 (configuration not stated)	-10%	7%	11%	-14%	-6%[46.1 µM]	20µM*
COC(=O)c1ccc(CN2C(=O)[C@@]3(CC(C)=CC[C@@H](COc4ccccc4)O3)c3c(Br)cccc32)cc1	.	.	7%[14.3 µM]	.	-28%[14.2 µM]	.
O=c1c2cc3c(cc2n(Cc2ccc(F)cc2)c(=O)n1Cc1nc(-c2ccccc2)no1)OCO3	2%	-26%	19%[46.1 µM]	-8%	.	-2%
O=c1c(O)c(-c2ccc(O)c(O)c2)oc2c(O)c(O)cc(O)c12	-17%	2%	.	i	.	.
Cc1ccc(C)c(-c2nnc(NC(=O)CCS(=O)(=O)c3ccccc3)o2)c1	-13%	1%	0%[46.1 µM]	-2%	-3%	1%
Cc1oc(-c2ccccc2Cl)nc1CSc1nc2c(c(=O)[nH]1)CCC2	-18%	22µM*	-2%	-7%	26%	-17%
CC(=O)Nc1cc2c(s1)c1cnn(Cc3ccccc3F)c(=O)c1n2C	.	.	.	.	.	2%
COc1cccc(C=C(C#N)C(=O)c2ccccc2)c1	3%	-2%	.	i	.	.
CCCOc1ccc(C(=O)CCN2CCCCC2)cc1	-13%	-23%	?	.	?	0.32µM*
COc1cc(-c2ccc3c(=O)c4ccccc4sc3c2)cc(OC)c1OC	14µM*	-7%	.	-33%	.	.
O=C1CC(c2ccccc2Cl)c2c(sc3c(=O)[nH]c(CCl)nc23)N1 (configuration not stated)	.	.	.	.	.	25µM*
[O-]/C(=C(\C(=S)NCc1ccco1)[n+]1ccccc1)c1ccccc1Br	-6%	-1%	15%	.	2%[46.1 µM]	25µM*
SMILES	Vaccinia Venus	FMDV antiviral	LASV entry inh	Vaccinia mCherry	Marburg entry inh	Sm TGR inh
CN(C)C(=O)COc1ccc(Br)cc1	-5%	-4%	14%	-15%	?	-4%
Cc1cccc(NC(=O)CSCC(=O)Nc2ccccc2N2CCCCC2)c1	-4%	-18%	?	?	11µM*	3%
C[C@@]12CCC=C[C@H]1[C@H](c1ccoc1)N(Cc1ccccc1)C2=O	-19%	-7%	.	i	.	35µM*
CC(=O)Cc1cc2cc([N+](=O)[O-])ccc2oc1=O	.	-7%	.	.	.	-1%
CCCCC[C@]12Cc3cc(OC)c(OC)cc3[C@H](O1)c1c(cc(C)oc1=O)O2	.	.	.	.	.	-9%[22.9 µM]
COc1ccc(CNCCC(c2ccc(F)cc2)c2ccc(OC)cc2)cc1 (configuration not stated)	?	-10%	13µM*	?	11µM*	-8%
COC(=O)N1CCN(C(=O)Cc2ccc(Cl)c(Cl)c2)C(CN2CCCC2)C1 (configuration not stated)	-10%	6%	?	i	11µM*	45%
CCNc1ccc(Br)cc(C(=O)/C=C/c2c(Cl)cccc2Cl)c1=O	.	32µM*	?	.	?	0.89µM*
COc1ccc2[nH]cc(C(=O)CN3CC(C)CC(C)C3)c2c1 (configuration not stated)	-21%	6%	9%	-16%	?	-30%
O=C(O)c1ccccc1N/N=C/c1c(Sc2nnnn2-c2ccccc2)nc2ccccn2c1=O	.	-13%	.	.	.	40µM*
COC1CCC(C2CC(=O)C3=C(CCCC3)O2)CC1 (configuration not stated)	.	.	.	.	44%	.
CCN1c2ccccc2N(C)C1(C)c1ccccc1 (configuration not stated)	27%	?	?	97%	?	35µM*
COc1cccc(CCNc2ncnc3c2nnn3C)c1	-19%	-9%	-1%[46.1 µM]	-3%	.	8%
O=C(Nc1ccc(N2CCCC2)cc1)c1ccccc1F	-1%	21%	-26%	i	?	?
O=C(C1=C(c2ccccc2)C(=O)c2ccccc2C1=O)c1ccccc1	-13%	10µM*	2.6µM*	?	?	11%
O=S1(=O)C=CCN1CCc1ccccc1	.	.	1%[46.1 µM]	.	.	.
COc1ccc(OC)c(Nc2ncc3c(n2)CCN(Cc2cc(OC)c(OC)c(OC)c2)C3)c1	-2%	-24%	-6%[46.1 µM]	-10%	.	2%
Fc1ccc(-c2nc(Nc3cccc(C(F)(F)F)c3)nc3c2COc2ccccc2-3)cc1	-15%	-3%	?	-10%	?	-8%
COc1ccc(C(=O)CN2CCN(S(=O)(=O)c3cccc([N+](=O)[O-])c3)CC2)cc1OC	.	-11%	.	.	-1%	-23%
O=C(C1CCN(c2ncnc3c2nc2n3CCCCC2)CC1)N1CCN(c2cccc(Cl)c2)CC1	-18%	22µM*	-21%[46.1 µM]	-8%	.	-13%
COc1cc(C(=O)Nc2ccc3ccccc3c2)cc(OC)c1OC	-20%	20%	-11%[46.1 µM]	-3%	1.4µM*	-6%
Cc1ccc(OCC(=O)Nc2ccc3nc(SCC(=O)N4CCCC4)sc3c2)cc1C	-10%	?	1%[46.1 µM]	-6%	-2%[46.1 µM]	0%
CCOc1ccc(NC(=O)C2CCCN(c3nn4cc(-c5ccc(OC)cc5)nc4s3)C2)cc1 (configuration not stated)	-27%	0%	7%[46.1 µM]	-29%	.	9%
